Experiment in all cases: PBM; 200 nM protein, PBS
What all share (conditions): dsDNA, one strand shown

Assay [1] deals with CRX (Homo sapiens, UniProt O43186 26-111).
The target in assay [2] is HOXA4 (Homo sapiens, UniProt Q00056 201-287, W262R).
In assay [3] the target is CRX (Homo sapiens, UniProt O43186 26-111, E42D).
In a further assay the target is PITX2 (Homo sapiens, UniProt Q99697 72-157).
Assay [4] addresses HOXA4 (Homo sapiens, UniProt Q00056 201-287).
The target of assay [5] is CRX (Homo sapiens, UniProt O43186 26-111, R41L).
Assay [6] has as its target HOXC9 (Homo sapiens, UniProt P31274 178-260, K195R).
The target in the next assay is T1, NKX2-6 (Homo sapiens, UniProt A6NCS4 118-204, R150C).
T1 sequence: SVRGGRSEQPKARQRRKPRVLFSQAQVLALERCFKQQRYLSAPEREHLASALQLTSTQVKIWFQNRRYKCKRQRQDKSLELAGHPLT

Assay [7] has as its target HOXC9 (Homo sapiens, UniProt P31274 178-260).
For assay [8], the target named is HOXC9 (Homo sapiens, UniProt P31274 178-260, R193K).
The target in assay [9] is HOXC9 (Homo sapiens, UniProt P31274 178-260, R222W).
For assay [10], the target named is T2, SIX6 (Homo sapiens, UniProt O95475 114-200, L167I).
T2 sequence: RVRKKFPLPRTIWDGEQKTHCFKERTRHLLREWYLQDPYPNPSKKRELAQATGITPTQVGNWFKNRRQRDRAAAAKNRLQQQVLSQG

The target in assay [11] is T3, SIX6 (Homo sapiens, UniProt O95475 114-200, L143V).
T3 sequence: T2 sequence with L30V, I54L

Assay [12] deals with ALX4 (Homo sapiens, UniProt Q9H161 200-286).
For assay [13], the target named is T4, PAX4 (Homo sapiens, UniProt O43316 9-242, R200K).
T4 sequence: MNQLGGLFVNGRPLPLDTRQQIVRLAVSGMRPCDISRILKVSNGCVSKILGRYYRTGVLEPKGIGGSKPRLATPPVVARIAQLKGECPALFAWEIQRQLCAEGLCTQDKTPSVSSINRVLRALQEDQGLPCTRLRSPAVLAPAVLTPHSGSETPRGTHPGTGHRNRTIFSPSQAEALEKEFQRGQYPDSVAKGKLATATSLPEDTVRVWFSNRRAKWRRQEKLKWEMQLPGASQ

Assay [14] deals with T5, SIX6 (Homo sapiens, UniProt O95475 114-200, H141N).
T5 sequence: T2 sequence with H28N, I54L

The target in assay [15] is T6, SIX6 (Homo sapiens, UniProt O95475 114-200, T165P).
T6 sequence: T2 sequence with T52P, I54L

Assay [16] deals with T7, PAX4 (Homo sapiens, UniProt O43316 9-242).
T7 sequence: T4 sequence with K192R

Assay [17] addresses T8, SIX6 (Homo sapiens, UniProt O95475 114-200, L167M).
T8 sequence: T2 sequence with I54M

For assay [18], the target named is T9, SIX6 (Homo sapiens, UniProt O95475 114-200, L143M).
T9 sequence: T2 sequence with L30M, I54L

The target of assay [19] is T10, SIX6 (Homo sapiens, UniProt O95475 114-200, L143I).
T10 sequence: T2 sequence with L30I, I54L

Assay [20] deals with ALX4 (Homo sapiens, UniProt Q9H161 200-286, Q225E).
The target of assay [21] is T11, SIX6 (Homo sapiens, UniProt O95475 114-200, T165G).
T11 sequence: T2 sequence with T52G, I54L

Assay [22] concerns the target HOXA2 (Homo sapiens, UniProt O43364 129-215, R185T).
Assay [23] addresses T12, SIX6 (Homo sapiens, UniProt O95475 114-200, T139Q).
T12 sequence: T2 sequence with T26Q, I54L

Assay [24] deals with ALX3 (Homo sapiens, UniProt O95076 139-225, N203Q).
Assay [25] addresses T13, SIX6 (Homo sapiens, UniProt O95475 114-200, T165A).
T13 sequence: T2 sequence with T52A, I54L

Assay [26] addresses T14, PAX4 (Homo sapiens, UniProt O43316 9-242, R200Q).
T14 sequence: T4 sequence with K192Q

Assay [27] has as its target HOXA2 (Homo sapiens, UniProt O43364 129-215, R185K).
In assay [28] the target is T15, PAX4 (Homo sapiens, UniProt O43316 9-242, F177V).
T15 sequence: T4 sequence with F169V, K192R

Assay [29] deals with T16, SIX6 (Homo sapiens, UniProt O95475 114-200, L167V).
T16 sequence: T2 sequence with I54V

Assay [30] addresses ALX3 (Homo sapiens, UniProt O95076 139-225).
The target in assay [31] is T17, PAX4 (Homo sapiens, UniProt O43316 9-242, F177Y).
T17 sequence: T4 sequence with F169Y, K192R

Assay [32] has as its target T18, SIX6 (Homo sapiens, UniProt O95475 114-200).
T18 sequence: T2 sequence with I54L

The target of assay [33] is ALX3 (Homo sapiens, UniProt O95076 139-225, L168Q).
Assay [34] addresses T19, SIX6 (Homo sapiens, UniProt O95475 114-200, T165I).
T19 sequence: T2 sequence with T52I, I54L

Assay [35] concerns the target ALX3 (Homo sapiens, UniProt O95076 139-225, L168V).
The target of assay [36] is T20, PAX4 (Homo sapiens, UniProt O43316 9-242, R227W).
T20 sequence: T4 sequence with K192R, R219W

In assay [37] the target is HOXA2 (Homo sapiens, UniProt O43364 129-215, Y150S).
Assay [38] addresses ALX3 (Homo sapiens, UniProt O95076 139-225, N203S).
The target in assay [39] is HOXA2 (Homo sapiens, UniProt O43364 129-215).

Substitutions are numbered along the chain they refer to.

CRX (Homo sapiens, UniProt O43186 26-111, R41L), sequence (O43186 26-111 R41L): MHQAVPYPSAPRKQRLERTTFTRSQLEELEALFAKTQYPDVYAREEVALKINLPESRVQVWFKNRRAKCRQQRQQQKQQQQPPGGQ
CRX (Homo sapiens, UniProt O43186 26-111), sequence (O43186 26-111): as the sequence (O43186 26-111 R41L) above, with L16R counted along it
CRX (Homo sapiens, UniProt O43186 26-111, E42D), sequence (O43186 26-111 E42D): as the sequence (O43186 26-111 R41L) above, with L16R, E17D counted along it
ALX3 (Homo sapiens, UniProt O95076 139-225), sequence (O95076 139-225): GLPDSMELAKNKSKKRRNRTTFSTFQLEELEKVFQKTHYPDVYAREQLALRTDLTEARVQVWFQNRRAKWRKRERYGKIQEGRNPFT
HOXC9 (Homo sapiens, UniProt P31274 178-260, R193K), sequence (P31274 178-260 R193K): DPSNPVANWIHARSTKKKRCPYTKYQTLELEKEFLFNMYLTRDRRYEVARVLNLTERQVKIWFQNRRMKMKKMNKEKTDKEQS
HOXA2 (Homo sapiens, UniProt O43364 129-215), sequence (O43364 129-215): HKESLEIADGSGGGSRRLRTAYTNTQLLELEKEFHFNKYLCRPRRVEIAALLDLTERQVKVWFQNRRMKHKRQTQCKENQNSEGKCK
HOXC9 (Homo sapiens, UniProt P31274 178-260, K195R), sequence (P31274 178-260 K195R): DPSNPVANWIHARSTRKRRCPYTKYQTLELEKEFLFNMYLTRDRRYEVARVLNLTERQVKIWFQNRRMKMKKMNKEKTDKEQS
HOXC9 (Homo sapiens, UniProt P31274 178-260, R222W), sequence (P31274 178-260 R222W): as the sequence (P31274 178-260 R193K) above, with K16R, R45W counted along it
HOXA2 (Homo sapiens, UniProt O43364 129-215, R185K), sequence (O43364 129-215 R185K): as the sequence (O43364 129-215) above, with R57K counted along it
ALX3 (Homo sapiens, UniProt O95076 139-225, N203Q), sequence (O95076 139-225 N203Q): as the sequence (O95076 139-225) above, with N65Q counted along it
ALX4 (Homo sapiens, UniProt Q9H161 200-286), sequence (Q9H161 200-286): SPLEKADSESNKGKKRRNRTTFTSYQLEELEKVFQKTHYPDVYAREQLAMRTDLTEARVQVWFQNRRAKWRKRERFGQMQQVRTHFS
HOXA4 (Homo sapiens, UniProt Q00056 201-287, W262R), sequence (Q00056 201-287 W262R): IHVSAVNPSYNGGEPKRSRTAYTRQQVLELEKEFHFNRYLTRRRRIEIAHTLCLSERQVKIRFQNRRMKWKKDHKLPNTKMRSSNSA
ALX3 (Homo sapiens, UniProt O95076 139-225, L168Q), sequence (O95076 139-225 L168Q): as the sequence (O95076 139-225) above, with L30Q counted along it
HOXC9 (Homo sapiens, UniProt P31274 178-260), sequence (P31274 178-260): as the sequence (P31274 178-260 R193K) above, with K16R counted along it
HOXA4 (Homo sapiens, UniProt Q00056 201-287), sequence (Q00056 201-287): as the sequence (Q00056 201-287 W262R) above, with R62W counted along it
HOXA2 (Homo sapiens, UniProt O43364 129-215, Y150S), sequence (O43364 129-215 Y150S): as the sequence (O43364 129-215) above, with Y22S counted along it
ALX4 (Homo sapiens, UniProt Q9H161 200-286, Q225E), sequence (Q9H161 200-286 Q225E): as the sequence (Q9H161 200-286) above, with Q26E counted along it
HOXA2 (Homo sapiens, UniProt O43364 129-215, R185T), sequence (O43364 129-215 R185T): as the sequence (O43364 129-215) above, with R57T counted along it
ALX3 (Homo sapiens, UniProt O95076 139-225, N203S), sequence (O95076 139-225 N203S): as the sequence (O95076 139-225) above, with N65S counted along it
ALX3 (Homo sapiens, UniProt O95076 139-225, L168V), sequence (O95076 139-225 L168V): as the sequence (O95076 139-225) above, with L30V counted along it

On to GTGGATTA, for which the binding signal is 13.3 upbm affinity estimate (log intensity, higher = more binding, comparable within an allelic series) with CRX [1]; 10.2 upbm affinity estimate (log intensity, higher = more binding, comparable within an allelic series) with HOXA4 [2]; 13.3 upbm affinity estimate (log intensity, higher = more binding, comparable within an allelic series) with CRX [3]; 13.2 upbm affinity estimate (log intensity, higher = more binding, comparable within an allelic series) in the assay with PITX2; 10.8 upbm affinity estimate (log intensity, higher = more binding, comparable within an allelic series) with HOXA4 [4]; 13.1 upbm affinity estimate (log intensity, higher = more binding, comparable within an allelic series) with CRX [5].

For GGGGACCC, the binding signal was 8.16 upbm affinity estimate (log intensity, higher = more binding, comparable within an allelic series) with CRX [1]; 9.36 upbm affinity estimate (log intensity, higher = more binding, comparable within an allelic series) in the assay with HOXC9 [6]; 9.43 upbm affinity estimate (log intensity, higher = more binding, comparable within an allelic series) with NKX2-6; 8.31 upbm affinity estimate (log intensity, higher = more binding, comparable within an allelic series) with CRX [3]; 9.5 upbm affinity estimate (log intensity, higher = more binding, comparable within an allelic series) in the assay with HOXC9 [7]; 7.78 upbm affinity estimate (log intensity, higher = more binding, comparable within an allelic series) in the assay with PITX2. Further, the binding signal with HOXC9 [8] is 9.41 upbm affinity estimate (log intensity, higher = more binding, comparable within an allelic series); with HOXC9 [9] it was 9.52 upbm affinity estimate (log intensity, higher = more binding, comparable within an allelic series); in the assay with CRX [5] it was 8.26 upbm affinity estimate (log intensity, higher = more binding, comparable within an allelic series).

With GCAGCTGC, the binding signal was 8.45 upbm affinity estimate (log intensity, higher = more binding, comparable within an allelic series) in the assay with CRX [1]; 9.09 upbm affinity estimate (log intensity, higher = more binding, comparable within an allelic series) in the assay with SIX6 [10]; 9.05 upbm affinity estimate (log intensity, higher = more binding, comparable within an allelic series) with SIX6 [11]; 7.95 upbm affinity estimate (log intensity, higher = more binding, comparable within an allelic series) with ALX4 [12]; 8.99 upbm affinity estimate (log intensity, higher = more binding, comparable within an allelic series) with PAX4 [13]; 9.04 upbm affinity estimate (log intensity, higher = more binding, comparable within an allelic series) with SIX6 [14]. Moreover, the binding signal with SIX6 [15] was 9.02 upbm affinity estimate (log intensity, higher = more binding, comparable within an allelic series); with PAX4 [16], 9.1 upbm affinity estimate (log intensity, higher = more binding, comparable within an allelic series); with SIX6 [17], 9.06 upbm affinity estimate (log intensity, higher = more binding, comparable within an allelic series); in the assay with SIX6 [18], 9.14 upbm affinity estimate (log intensity, higher = more binding, comparable within an allelic series); in the assay with SIX6 [19], 9.05 upbm affinity estimate (log intensity, higher = more binding, comparable within an allelic series); with ALX4 [20], 8.23 upbm affinity estimate (log intensity, higher = more binding, comparable within an allelic series). Further, the binding signal is 9.04 upbm affinity estimate (log intensity, higher = more binding, comparable within an allelic series) in the assay with SIX6 [21]; 7.31 upbm affinity estimate (log intensity, higher = more binding, comparable within an allelic series) with HOXA2 [22]; 9.1 upbm affinity estimate (log intensity, higher = more binding, comparable within an allelic series) with SIX6 [23]; 8.55 upbm affinity estimate (log intensity, higher = more binding, comparable within an allelic series) with CRX [3]; 7.82 upbm affinity estimate (log intensity, higher = more binding, comparable within an allelic series) with ALX3 [24]; 9.05 upbm affinity estimate (log intensity, higher = more binding, comparable within an allelic series) in the assay with SIX6 [25]. Besides, the binding signal is 9.09 upbm affinity estimate (log intensity, higher = more binding, comparable within an allelic series) in the assay with PAX4 [26]; 10.3 upbm affinity estimate (log intensity, higher = more binding, comparable within an allelic series) in the assay with HOXA2 [27]; 9.27 upbm affinity estimate (log intensity, higher = more binding, comparable within an allelic series) with PAX4 [28]; 9.06 upbm affinity estimate (log intensity, higher = more binding, comparable within an allelic series) in the assay with SIX6 [29]; 7.63 upbm affinity estimate (log intensity, higher = more binding, comparable within an allelic series) in the assay with ALX3 [30]; 9.13 upbm affinity estimate (log intensity, higher = more binding, comparable within an allelic series) with PAX4 [31]. Also, the binding signal is 9.1 upbm affinity estimate (log intensity, higher = more binding, comparable within an allelic series) in the assay with SIX6 [32]; 7.75 upbm affinity estimate (log intensity, higher = more binding, comparable within an allelic series) with ALX3 [33]; 9.05 upbm affinity estimate (log intensity, higher = more binding, comparable within an allelic series) in the assay with SIX6 [34]; 7.78 upbm affinity estimate (log intensity, higher = more binding, comparable within an allelic series) with ALX3 [35]; 9.34 upbm affinity estimate (log intensity, higher = more binding, comparable within an allelic series) with PAX4 [36]; 10.3 upbm affinity estimate (log intensity, higher = more binding, comparable within an allelic series) with HOXA2 [37]. The binding signal is 8.5 upbm affinity estimate (log intensity, higher = more binding, comparable within an allelic series) in the assay with CRX [5]; 7.82 upbm affinity estimate (log intensity, higher = more binding, comparable within an allelic series) with ALX3 [38]; 7.36 upbm affinity estimate (log intensity, higher = more binding, comparable within an allelic series) in the assay with HOXA2 [39].
